Measured values published in the supplement of paper PMC3334620.
The full ranking holds about 33,000 sequences; the median of “E-score (-0.5 to 0.5)” is about -0.011, and the highest 2% start at about 0.28. For the sample, the highest values were picked, then their nearest neighbours and some sequences at random.

Biological target: T1, Gcr1 (UniProt P07261)
T1 sequence: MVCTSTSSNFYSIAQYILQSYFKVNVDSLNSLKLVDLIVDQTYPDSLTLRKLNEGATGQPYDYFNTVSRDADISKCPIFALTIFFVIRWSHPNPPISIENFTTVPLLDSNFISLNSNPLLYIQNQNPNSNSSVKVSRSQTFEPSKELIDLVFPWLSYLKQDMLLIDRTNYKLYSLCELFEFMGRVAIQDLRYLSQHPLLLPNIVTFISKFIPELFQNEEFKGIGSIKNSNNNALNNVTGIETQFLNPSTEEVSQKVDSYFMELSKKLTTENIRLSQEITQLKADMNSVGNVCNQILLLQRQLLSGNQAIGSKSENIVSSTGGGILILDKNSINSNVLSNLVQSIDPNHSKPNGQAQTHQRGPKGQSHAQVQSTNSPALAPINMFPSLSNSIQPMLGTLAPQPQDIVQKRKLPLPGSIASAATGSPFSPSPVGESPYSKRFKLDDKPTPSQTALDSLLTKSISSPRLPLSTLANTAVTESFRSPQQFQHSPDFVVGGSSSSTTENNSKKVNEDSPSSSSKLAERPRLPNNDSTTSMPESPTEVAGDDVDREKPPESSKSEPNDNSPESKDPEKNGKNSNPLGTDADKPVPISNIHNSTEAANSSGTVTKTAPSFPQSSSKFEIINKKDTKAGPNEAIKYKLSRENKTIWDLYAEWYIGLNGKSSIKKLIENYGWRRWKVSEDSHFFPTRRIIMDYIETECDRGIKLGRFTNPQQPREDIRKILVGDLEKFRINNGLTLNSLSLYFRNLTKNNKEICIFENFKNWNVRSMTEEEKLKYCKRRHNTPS
Assay: PBM E-score (8-mer binding enrichment) (E-score (-0.5 to 0.5)); higher = stronger / more preferred TF binding
Conditions: protein concentration: 100 nM; construct: GST-full length
Protocol: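 Universal 'all 10-mer' protein binding microarrays (Agilent AMADID 015681) probed with GST-tagged S. cerevisiae TFs (full-length or DBD) made by in vitro transcription/translation (PURExpress), about 100-200 nM. Bound TF was detected with fluorescent anti-GST. Each ungapped 8-mer (which stands for itself and its reverse complement) is scored by the PBM enrichment score (E-score), a modified Wilcoxon-Mann-Whitney statistic from -0.5 to +0.5, computed with the Universal PBM Analysis Suite. Scale: above 0.35 generally sequence-specific binding.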

| Sequence | PBM E-score |
| --- | --- |
| GTGCACTA | -0.146 |
| AGAACCTA | 0.0206 |
| ATCGGGTA | -0.136 |
| ACCGCCTC | -0.14 |
| CTGTCTTA | 0.0396 |
| ATGGGCCA | -0.112 |
| CAGTTCGG | 0.0773 |
| ACGGCGCC | 0.312 |
| GCCACTAA | 0.366 |
| CGTGCATC | 0.00547 |
| CGGGAACC | 0.289 |
| AATAAGAG | 0.0844 |
| ATAAGAAA | 0.171 |
| CAGCAGCA | 0.00017 |
| GGGCGCAC | -0.138 |
| AGGCATCA | -0.162 |
| GCATCCGA | 0.33 |
| TAACCTGA | -0.2 |
| GCTTCGTA | 0.329 |
| ACACTATC | -0.0774 |
| CGGCTGCA | 0.0568 |
| CCATGGGC | 0.0107 |
| CCCACGAG | -0.0381 |
| ACGTCCTA | 0.0954 |
| GTCATTAA | 0.0346 |

| Sequence | PBM E-score |
| --- | --- |
| CCTATAGC | -0.0383 |
| GAGAAGAA | 0.0707 |
| CGGGAAGA | 0.0397 |
| GGAACCAC | 0.284 |
| AGCAAACT | 0.0882 |
| CGCAGCGC | 0.15 |
| CAGCAGCC | 0.359 |
| GATGCCGA | 0.335 |
| ACGCAGCC | 0.304 |
| CACTCCCG | -0.134 |
| CCAGGTAA | -0.0543 |
| AAAGCTGA | 0.113 |
| GACTGGCA | -0.0492 |
| GTGACATA | 0.217 |
| AGGTTCGG | -0.0598 |
| GAAGAAGA | 0.183 |
| CATTCCAC | 0.0952 |
| ATGCTAAC | 0.139 |
| AGTGAGAC | -0.352 |
| CGAGCCAA | -0.00353 |
| AAATTTGG | 0.301 |
| ACGTAGCT | 0.282 |
| TCAGCTAA | -0.225 |
| AACGAAGC | 0.00062 |
| GAGGGCGC | 0.114 |

| Sequence | PBM E-score |
| --- | --- |
| CTGGTTGA | -0.09 |
| AGAGTGGG | 0.177 |
| AGTTTCAT | 0.116 |
| TAAGTGGA | 0.287 |
| TACCAGCA | 0.0312 |
| ACTCAATA | 0.156 |
| ATGGCTTG | -0.236 |
| CAGGGAGG | -0.257 |
| GGCTATGA | -0.188 |
| CTTTGGAC | -0.147 |
| CAAGAAAA | 0.248 |
| GTATGTCA | 0.136 |
| CCACTACG | 0.323 |
| CGTTCCAA | 0.03 |
| CAGTGAGG | -0.176 |
| ATGGAAGG | -0.201 |
| ACCGTGGG | -0.00593 |
| AGGAGTCG | -0.069 |
| AAGCTGCT | 0.185 |
| CCAGCCAC | 0.0313 |
| AAATCCAA | 0.142 |
| GTGGAAGA | 0.172 |
| AGGGAGCA | -0.171 |
| AACCCGGG | 0.0515 |
| ACAGATAG | -0.00305 |

| Sequence | PBM E-score |
| --- | --- |
| ACCACTAT | 0.356 |
| ATGGCAGC | 0.0656 |
| AGGTGCCG | 0.22 |
| AAGACGCC | 0.349 |
| ATTCCTGC | 0.048 |
| ATCCAAAA | 0.282 |
| ACTTCCAA | 0.303 |
| CACGGTAA | -0.233 |
| AGCTTCGG | 0.17 |
| AAGCGATC | -0.135 |
| AAAAGAGC | -0.0507 |
| ACGCAGAT | 0.151 |
| ATGGATCC | 0.278 |
| GATTCCCA | 0.334 |
| AGGGATCG | -0.151 |
| CCACAATC | 0.156 |
| CAGCGCCA | 0.0174 |
| AGTCCAAA | -0.0142 |
| GGTTCCTA | 0.342 |
| GGAAACCC | 0.106 |
| GCATCAAC | 0.15 |
| CCCCAAGC | -0.00278 |
| ACAGTGGC | 0.00948 |
| AAGTGGAT | 0.136 |
| AGGCTTGG | 0.0323 |

| Sequence | PBM E-score |
| --- | --- |
| CCGGCGCC | 0.317 |
| GCCAAAAC | 0.128 |
| AGACCTCC | -0.282 |
| CGGGCGCC | 0.421 |
| GCGGAAAC | -0.0701 |
| CCACGCCG | -0.106 |
| ACTCCAAA | 0.116 |
| GGAGCCCC | 0.265 |
| ATGGCGCG | 0.116 |
| CCGGCTTC | 0.358 |
| ATTAGACA | 0.0379 |
| AGCAGCTG | 0.311 |
| GTTCCAGA | 0.257 |
| AAGCCCGA | 0.0664 |
| ATCCTGAC | 0.163 |
| AAGAGGAG | -0.0404 |
| CGCAACCA | 0.147 |
| CTTCCTTA | 0.153 |
| CTGCCGAA | -0.0682 |
| CTTTCTAC | 0.0892 |
| TAGTGGAA | 0.42 |
| TCCATAGA | 0.203 |
| CACGAAGA | -0.098 |
| CGCGCCCC | 0.243 |
| AGGGCATC | 0.129 |

| Sequence | PBM E-score |
| --- | --- |
| GAACCCCC | 0.0349 |
| AAGCTCCG | 0.00534 |
| AACCGGGT | 0.0617 |
| CGTGCCGA | -0.0978 |
| AGTAGCAA | 0.111 |
| CTCTCGCA | 0.0115 |
| CATACTGG | 0.209 |
| AACTGGCA | 0.0707 |
| GACCATCC | -0.0793 |
| ACTAACCA | 0.117 |
| GGACGTCC | 0.291 |
| AATGGGAT | 0.28 |
| CCAGCAGC | 0.272 |
| AGACCGCT | -0.2 |
| CGCCATAG | -0.14 |
| GATCCTGA | 0.0899 |
| TGAGCACA | -0.235 |
| AAAGGAAC | 0.219 |
| ACCTGCCT | -0.218 |
| AAATTTTA | 0.126 |
| AAACGCCG | 0.0308 |
| CTCCAGCC | -0.183 |
| AAGAAGAA | 0.303 |
| CCCATTTA | 0.293 |
| CCAAACAA | 0.213 |

| Sequence | PBM E-score |
| --- | --- |
| TCCTATAA | 0.334 |
| ACACAAAA | 0.141 |
| ACACTTAG | -0.0488 |
| GATGCCAC | 0.342 |
| GGCCTCCA | 0.172 |
| CGGTTAGC | -0.0704 |
| AGCTAGGA | 0.0251 |
| AAAGCGCG | -0.0766 |
| AGGCGTAA | 0.0474 |
| ATGTTCCA | 0.15 |
| AAGAAGGT | 0.122 |
| CCTTTTCA | -0.164 |
| TCTCAAAA | 0.137 |
| GGTGGAAC | 0.0244 |
| ATCCTACG | -0.00941 |
| CACCAGTC | -0.02 |
| AACGTCCT | 0.043 |
| CCAGATTA | 0.233 |
| ATAGCTGC | 0.285 |
| AGCATTCG | -0.235 |
| CTGGCGGC | 0.265 |
| CCCATCAC | -0.136 |
| CTGCTACA | 0.0929 |
| AACTAGGC | 0.122 |
| GCAGAGTA | -0.0213 |

| Sequence | PBM E-score |
| --- | --- |
| AGGAATCA | 0.144 |
| AGGGTGCG | 0.0402 |
| CGAGAGGA | -0.113 |
| CGAGTCCA | -0.051 |
| CCATGCCG | -0.2 |
| AATAGTGA | 0.0209 |
| ACTGGATA | 0.108 |
| AATTCCTA | 0.0723 |
| CACAATGA | 0.0838 |
| CGAAGCCG | 0.285 |
| ATTGGAAG | 0.363 |
| GGGGGACA | 0.0151 |
| GTCACTAA | 0.107 |
| ACAGCAGC | 0.288 |
| AGTCCGTG | -0.0968 |
| GACAGCTA | -0.113 |
| CGGAACCC | 0.348 |
| CATTCCCC | -0.0585 |
| CAGGATCC | 0.345 |
| GACATTCA | -0.094 |
| CGATAGAG | -0.0218 |
| AACGCTGC | 0.0719 |
| GTCGCAAC | 0.0865 |
| CTAAGGCC | 0.046 |
| CCAGAAAA | 0.335 |

| Sequence | PBM E-score |
| --- | --- |
| CTGGACGA | -0.0396 |
| CGGCATAC | -0.113 |
| CCTACGGC | -0.146 |
| CAGCTGCG | 0.061 |
| CACAAGAA | 0.275 |
| ACCTGTAG | 0.135 |
| GATCTCAC | -0.257 |
| AAAATCCA | -0.012 |
| CAGCATCG | 0.0157 |
| AGTGGAGC | 0.32 |
| TAAAGAAA | 0.162 |
| GGCGCCAC | 0.253 |
| ACACGAAT | 0.319 |
| ATACCAAC | -0.00844 |
| CACGCAGA | -0.137 |
| CACGTGCC | -0.121 |
| AGATGCCA | 0.385 |
| ACTATTGC | 0.0299 |
| AAGTGGCA | 0.238 |
| TGATATCA | 0.0841 |
